Results taken from PubChem BioAssay (NCATS).
Records with an inconclusive call do not appear. A call without a number means that no potency is given here. Calls of active or inactive are those of the source. Calls follow the shape of the dose curve; as a rule, active = well fitted inhibition curve with a large enough effect; inconclusive = small, poorly fitted or top-dose-only effect; inactive = flat fitted curve, though single readings scatter.

Columns and labels:
Assay in all cases: qHTS profiling for inhibitors of Plasmodium falciparum proliferation (AID 504749); also: nearly all actives have a fitted effect of over 60% in size
Conditions in all cases: P. falciparum in erythrocytes, SYBR Green DNA, 72 h; series mostly up to 28.7 µM
P94_40 = system: P94_40
Outline: (§1)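 In a 72 h erythrocytic culture (37 C, humidified, 5% CO2) at 2.5% hematocrit and 0.3% starting parasitemia, compounds were tested; SYBR Green I in detergent lysis buffer stained parasite DNA overnight.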

PAD = system: PAD
Outline: as §1

PC15 = system: PC15
Outline: as §1

PC49 = system: PC49
Outline: as §1

SC27B = system: SC27B
Outline: as §1

TAB109 = system: TAB109
Outline: as §1

TAB113 = system: TAB113
Outline: as §1

TAB165 = system: TAB165
Outline: as §1

W2 = system: W2
Outline: as §1

PC26 = system: PC26
Outline: as §1
Potency is read from the fitted curve at half-maximal effect.

Row | Structure (SMILES) | Potency (P94_40) | Potency (PAD) | Potency (PC15) | Potency (PC49) | Potency (SC27B) | Potency (TAB109) | Potency (TAB113) | Potency (TAB165) | Potency (W2) | Potency (PC26)
1 | CC(C)(Oc1ccc(CCNC(=O)c2ccc(Cl)cc2)cc1)C(=O)O | inactive | inactive | inactive | inactive | inactive | inactive | inactive | inactive | inactive | 
2 | CCCN(CCC)CCc1cccc2c1CC(=O)N2 | inactive | inactive | inactive | inactive | inactive | inactive | inactive | inactive | inactive | inactive
3 | NC(=Nc1ccccc1)Nc1ccccc1 | inactive | inactive | inactive | inactive | inactive | inactive | inactive | inactive | 9.53 µM (active) | 
4 | Nc1ncn([C@@H]2O[C@H](CO)[C@@H](O)[C@H]2O)c(=O)n1 | inactive | inactive | inactive | inactive | inactive | inactive | inactive | inactive | inactive | inactive
5 | CCN(CC)CC(=O)Nc1c(C)cccc1C | inactive | inactive | inactive | inactive | inactive | inactive | inactive | inactive | inactive | inactive
6 | O=C1NCN(c2ccccc2)C12CCN(CCCC(c1ccc(F)cc1)c1ccc(F)cc1)CC2 | 5.62 µM (active) | 5.01 µM (active) | 11.2 µM (active) |  | 8.91 µM (active) | 6.31 µM (active) | 12.6 µM (active) | 3.55 µM (active) | 2.39 µM (active) | 
7 | COCC(=O)O[C@]1(CCN(C)CCCc2nc3ccccc3[nH]2)CCc2cc(F)ccc2[C@@H]1C(C)C | 2.82 µM (active) | 3.55 µM (active) | 4.47 µM (active) | 1.12 µM (active) | 1.78 µM (active) | 2.24 µM (active) | 2 µM (active) | 2 µM (active) | 0.12 µM (active) | 3.38 µM (active)
8 | CCN(CC)CCNC(=O)c1cc(S(C)(=O)=O)ccc1OC | inactive | inactive | inactive | inactive | inactive | inactive | inactive | inactive |  | 
9 | C[C@]12CCC(=O)C=C1CC[C@@H]1[C@@H]2CC[C@@]2(C)[C@H]1CC[C@]2(O)C(=O)CO | inactive | inactive | inactive | inactive | inactive | inactive | inactive | inactive | inactive | 
10 | Cc1nnc(SCC2=C(C(=O)O)N3C(=O)[C@@H](NC(=O)Cn4cnnn4)[C@H]3SC2)s1 | inactive | inactive | inactive | inactive | inactive | inactive | inactive | inactive | inactive | inactive
11 | CC(=O)Nc1nnc(S(N)(=O)=O)s1 | inactive | inactive | inactive | inactive | inactive | inactive | inactive | inactive | inactive | inactive
12 | Cc1cc(C)c(/C=C2\C(=O)Nc3ccccc32)[nH]1 | inactive | inactive | inactive | inactive | inactive | inactive | inactive | inactive | inactive | inactive
13 | C[N+](C)(C)CCCCCCCCCC[N+](C)(C)C | 2.51 µM (active) | 2.24 µM (active) | 8.91 µM (active) | 3.98 µM (active) | 3.98 µM (active) | 3.55 µM (active) | 2.82 µM (active) | 3.16 µM (active) | 4.78 µM (active) | 6.01 µM (active)
14 | CCN(CC)CCCN(c1ccccc1)C1Cc2ccccc2C1 | 5.01 µM (active) | 4.47 µM (active) | 4.47 µM (active) | 3.98 µM (active) | 7.94 µM (active) | 3.55 µM (active) | 3.98 µM (active) | 3.98 µM (active) | 0.601 µM (active) | 7.57 µM (active)
15 | CCCCOCCOCCOCc1cc2c(cc1CCC)OCO2 | inactive | inactive | inactive | inactive | inactive | inactive | inactive | inactive | inactive | inactive
16 | NCCCNCCSP(=O)(O)O | inactive | inactive | inactive | inactive | inactive | inactive | inactive | inactive | inactive | inactive
17 | O=C1CC2(CCCC2)CC(=O)N1CCCCN1CCN(c2ncccn2)CC1 | inactive | inactive | inactive | inactive | inactive | inactive | inactive | inactive |  | 
18 | CC1=C(C)C(=O)C(CCCCC#CCCCC#CCO)=C(C)C1=O | 8.91 µM (active) | 4.47 µM (active) | 8.91 µM (active) | inactive | 7.08 µM (active) |  | 7.94 µM (active) | 5.01 µM (active) | 6.01 µM (active) | 7.57 µM (active)
19 | CCO/C([O-])=N/c1c[n+](N2CCOCC2)no1 | inactive | inactive | inactive | inactive | inactive | inactive | inactive | inactive | inactive | inactive
20 | NC1=NCC2c3ccccc3Cc3ccccc3N12 (centres undefined) | inactive | inactive | inactive | inactive | inactive | inactive | inactive | inactive | inactive | inactive
21 | FC(F)(F)c1ccccc1-n1ccnc1 | inactive | inactive | inactive | inactive | inactive | inactive | inactive | inactive | inactive | inactive
22 | C[n+]1cc2c3c(ccc2c2ccc4cc5c(cc4c21)OCO5)OCO3 | inactive | inactive | inactive | inactive | inactive | inactive |  | inactive |  | 
23 | CN(C)C(=O)Oc1cccc([N+](C)(C)C)c1 | inactive | inactive | inactive | inactive | inactive | inactive | inactive | inactive | inactive | inactive
24 | COC(=O)[C@@H](N)Cc1ccc(O)c(O)c1 | inactive | inactive | inactive | inactive | inactive | inactive |  | inactive |  | inactive
25 | CN=C(NC#N)NCCSCc1nc[nH]c1C | inactive | inactive | inactive | inactive | inactive | inactive | inactive | inactive | inactive | inactive

Row | Structure (SMILES) | Potency (P94_40) | Potency (PAD) | Potency (PC15) | Potency (PC49) | Potency (SC27B) | Potency (TAB109) | Potency (TAB113) | Potency (TAB165) | Potency (W2) | Potency (PC26)
26 | CC(C(=O)O)c1ccc(CC2CCCC2=O)cc1 (centres undefined) | inactive | inactive | inactive | inactive | inactive | inactive | inactive | inactive | inactive | inactive
27 | Cc1scc2c1N(C(=O)CN1CCN(C)CC1)c1ccccc1NC2=O | inactive | inactive | inactive | inactive | inactive | inactive | inactive |  | inactive | inactive
28 | CC(=O)[C@]1(O)Cc2c(O)c3c(c(O)c2[C@@H](O[C@H]2C[C@H](N)[C@H](O)[C@H](C)O2)C1)C(=O)c1ccccc1C3=O | 3.16 µM (active) | 5.01 µM (active) | 8.91 µM (active) | 7.08 µM (active) | 5.01 µM (active) | 3.98 µM (active) | 4.47 µM (active) | 3.16 µM (active) | 1.69 µM (active) | 
29 | COC(=O)C1=C(C)NC(C)=C(C(=O)OC(C)(C)CN(C)CCC(c2ccccc2)c2ccccc2)C1c1cccc([N+](=O)[O-])c1 (centres undefined) | 2.51 µM (active) | 2.51 µM (active) | 6.31 µM (active) |  | 2.24 µM (active) | 3.16 µM (active) | 2.51 µM (active) | 2.24 µM (active) | 1.2 µM (active) | 1.51 µM (active)
30 | Cc1ccc(Cl)c(Nc2ccccc2C(=O)O)c1Cl | inactive | inactive | inactive | inactive | inactive | inactive | inactive | inactive | inactive | inactive
31 | CN1CCN(C2=Nc3ccccc3Oc3ccc(Cl)cc32)CC1 | inactive | inactive | inactive | inactive | inactive | inactive | inactive | inactive |  | 
32 | Nc1c2c(nc3ccccc13)CCCC2O (centres undefined) | inactive | inactive | inactive | inactive | inactive | inactive | inactive | inactive | inactive | inactive
33 | CC[N+](C)(C)c1cccc(O)c1 | inactive | inactive | inactive | inactive | inactive | inactive | inactive | inactive | inactive | inactive
34 | CC(C)NNC(=O)c1ccncc1 | inactive | inactive | inactive | inactive | inactive |  | inactive | inactive | inactive | inactive
35 | CC(=O)[C@@]1(O)CC[C@H]2[C@@H]3CCC4=CC(=O)CC[C@]4(C)[C@H]3CC[C@@]21C | inactive | inactive | inactive | inactive | inactive | inactive | inactive | inactive | inactive | inactive
36 | NC(=O)c1cn(Cc2c(F)cccc2F)nn1 | inactive | inactive | inactive | inactive | inactive | inactive | inactive | inactive | inactive | inactive
37 | COc1ccc(CN(CCN(C)C)c2ccccn2)cc1 | inactive | inactive | inactive | 0.178 µM (active) |  |  | inactive | inactive | 7.57 µM (active) | inactive
38 | Cc1nc2sccn2c(=O)c1CCN1CCC(=C(c2ccc(F)cc2)c2ccc(F)cc2)CC1 | 11.2 µM (active) |  |  |  |  |  |  | 12.6 µM (active) |  | 
39 | CCCC(C(=O)OCCN(CC)CC)(c1ccccc1)c1ccccc1 |  | 11.2 µM (active) | 10 µM (active) | 7.08 µM (active) |  | 11.2 µM (active) | 10 µM (active) |  | 7.57 µM (active) | 12 µM (active)
40 | CN(C)CC/C=C1\c2ccccc2COc2ccccc21 |  | inactive | inactive |  |  |  |  |  | 1.2 µM (active) | 
41 | CN(C(=O)CCCOc1ccc2[nH]c(=O)ccc2c1)C1CCCCC1 |  |  | inactive |  | inactive | inactive | inactive |  |  | 
42 | CN1C[C@H](C(=O)N[C@]2(C)O[C@@]3(O)[C@@H]4CCCN4C(=O)[C@H](Cc4ccccc4)N3C2=O)C[C@@H]2c3cccc4[nH]cc(c34)C[C@H]21 |  |  |  |  |  |  |  |  | 1.51 µM (active) | 1.2 µM (active)
43 | Brc1c(NC2=NCCN2)ccc2nccnc12 | inactive |  |  | inactive | inactive |  |  |  | 5.36 µM (active) | 
44 | CNCCC(Oc1ccccc1OC)c1ccccc1 (centres undefined) |  |  |  | 3.16 µM (active) |  |  |  | 11.2 µM (active) | 4.26 µM (active) | 
45 | CCOC(=O)C1=C(C)NC(C)=C(C(=O)OC)C1c1cccc([N+](=O)[O-])c1 (centres undefined) | 11.2 µM (active) |  |  |  | 12.6 µM (active) |  |  | 10 µM (active) |  | 
46 | COc1cc(C(=O)OCCCN2CCCN(CCCOC(=O)c3cc(OC)c(OC)c(OC)c3)CC2)cc(OC)c1OC |  |  |  |  |  | 11.2 µM (active) | 11.2 µM (active) | 8.91 µM (active) | 3.01 µM (active) | 
47 | C=CCc1ccccc1OCC(O)CNC(C)C (centres undefined) | 12.6 µM (active) |  |  | inactive |  |  |  | 10 µM (active) | 2.39 µM (active) | 
48 | CN(C)CCCN1c2ccccc2Sc2ccc(C(F)(F)F)cc21 |  |  |  | 8.91 µM (active) |  |  |  | 12.6 µM (active) | 6.75 µM (active) | 
49 | CN(C)CC[C@@H](c1ccc(Br)cc1)c1ccccn1 |  | inactive |  |  | inactive |  |  |  | 0.849 µM (active) | 
